Experimental data: PubChem BioAssay AID504339 (National Center for Advancing Translational Sciences (NCATS), 2011)
Hit rate of the full screen: of about 390,000 compounds, about 17,000 (4.4%) were called active. About 8% were inconclusive and are not listed. Only a selection was taken, and actives are over-represented in it overall. Unmarked numbers belong to inactive results. Calls come from the whole dose curve; as a rule, active = well fitted inhibition curve with a large enough effect; inconclusive = small, poorly fitted or top-dose-only effect; inactive = no such curve, though single readings can be large or run the other way.

The molecules below were run against Lysine-specific demethylase 4A (Homo sapiens) (UniProt O75164) (assay: qHTS Assay for Inhibitors of JMJD2A-Tudor Domain). Settings: AlphaScreen JMJD2A-Tudor / H3K4me3 peptide binding; series mostly up to 114 µM; activity change, negative = inhibition: at the top concentration.
Sequence of Lysine-specific demethylase 4A (Homo sapiens) (O75164 whole entry, looked up, the tested form may be a part): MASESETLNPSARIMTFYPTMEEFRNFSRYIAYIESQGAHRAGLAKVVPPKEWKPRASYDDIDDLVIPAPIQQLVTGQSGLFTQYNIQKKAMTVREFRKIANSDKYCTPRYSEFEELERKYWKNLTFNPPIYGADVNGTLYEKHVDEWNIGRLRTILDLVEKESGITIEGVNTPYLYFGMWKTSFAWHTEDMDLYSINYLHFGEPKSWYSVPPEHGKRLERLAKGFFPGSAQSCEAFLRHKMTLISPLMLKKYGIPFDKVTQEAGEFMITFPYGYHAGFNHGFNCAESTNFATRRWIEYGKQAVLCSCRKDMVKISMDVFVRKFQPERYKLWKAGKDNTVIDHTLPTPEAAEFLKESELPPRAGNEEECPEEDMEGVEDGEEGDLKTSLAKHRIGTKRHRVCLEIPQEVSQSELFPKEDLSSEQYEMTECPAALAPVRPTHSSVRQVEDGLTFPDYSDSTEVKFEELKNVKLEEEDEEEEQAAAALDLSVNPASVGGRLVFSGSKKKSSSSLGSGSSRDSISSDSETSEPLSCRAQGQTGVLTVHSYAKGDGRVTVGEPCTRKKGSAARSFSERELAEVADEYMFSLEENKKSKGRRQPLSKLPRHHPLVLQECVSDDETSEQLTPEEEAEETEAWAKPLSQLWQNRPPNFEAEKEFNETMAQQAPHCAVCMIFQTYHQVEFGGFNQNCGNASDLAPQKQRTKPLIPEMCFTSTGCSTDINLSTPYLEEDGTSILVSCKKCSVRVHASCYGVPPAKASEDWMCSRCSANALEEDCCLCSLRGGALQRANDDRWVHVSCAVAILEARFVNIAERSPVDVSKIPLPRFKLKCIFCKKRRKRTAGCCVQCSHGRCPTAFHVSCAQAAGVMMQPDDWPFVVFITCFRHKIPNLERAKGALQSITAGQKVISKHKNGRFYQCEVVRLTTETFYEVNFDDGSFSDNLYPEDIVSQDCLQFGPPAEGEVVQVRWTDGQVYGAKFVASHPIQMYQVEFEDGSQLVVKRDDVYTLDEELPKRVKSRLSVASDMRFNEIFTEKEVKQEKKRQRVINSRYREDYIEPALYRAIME
Text: JMJD2A is a jumonji-domain-containing lysine demethylase that uses Fe(II) together with 2-OG to effect oxidative demethylation of histones. Methylation is one of many […] modification that affect epigenetic transcription. […] It is proposed that the functions of JmjD2A binding to the histones, is to maintain marks after they are installed and to spread the modifications by […], establishing a self-propagating cycle for rapid methylation over a large area of chromatin. […] Thus, small molecule targeting of the JMJD2A-tudor domain interaction with its target methylhistone mark is expected to enable sophisticated experiments probing the fine regulatory pathways leading to selective demethylation of a given methyllysine locus based on the methylation state of adjacent histone marks. A quantitative high throughput AlphaScreen has been developed to identify small molecule inhibitors based on a protocol published by NCGC and SGC [4].
Although AlphaScreen has significant advantages with its utility in a variety of epigenetic target assays, the primary screening data provided in this deposition should be used with caution due to the prevalence of screening artifacts. The top compound concentration tested was high (>100uM) in this assay, which increases number of actives and potential artifacts. An AlphaScreen counterscreen is highly recommended to be run against any putative actives to eliminate non-specific artifacts. Alternatively, one can use other AlphaScreen assays in PubChem to filter out promiscuous hits.
[1] Lee, J. et al. Distinct binding modes specify the recognition of methylated histone H3K4 and H4K20 by JMJD2A-tudor. Nat Struct Mol Biol. 15(1); 109-11. 2008. PMID: 18084306
[2] Yasgar, et al. Compound Management for Quantitative High-Throughput Screening. JALA. 2008 Apr;13(2):79-89. PMID: 18496600
[3] Inglese, et al. Quantitative high-throughput screening: a titration-based approach that efficiently identifies biological activities in large chemical libraries. Proc Natl Acad Sci. 1;103(31):11473-8. 2006. PMID: 16864780
[4] Quinn et al. A homogeneous method for investigation of methyl-dependent protein-protein interactions in epigenetics. Nucleic Acids Res., 38(2):e11. 2010. PMID: […]
[5] Baell,Holloway. New substructure filters for removal of pan assay interference compounds (PAINS) from screening libraries and for their exclusion in bioassays. J Med Chem. 53(7):2719-40. 2010. PMID: 20131845
NIH Molecular Libraries Probe Production Network [MLPCN]
NIH Chemical Genomics Center [NCGC]
Structural Genomics Consortium (SGC)
To each well of a 1,536w plate, 2ul of JMJD2A-Tudor (final 100nM) and 1ul biotinylated histone peptide methylated at Lys4 [b-H3(1-18)K4me3] (final 50nM) were added in 1x PBS buffer, pH 7.4, containing 0.01% Tween-20, using a nanoliter dispenser. Formation of a protein-peptide complex proceeded at room temperature for 30 min. A Kalypsys pin-tool transferred 23nl of library compound solution in DMSO to each well. Following a 30 min incubation of the protein-peptide complex with compounds at room temperature, a mixture of 40 µg/mL each streptavidin-coated donor and nickel chelate acceptor AlphaScreen beads (final 10 µg/mL) was added in a 1ul dispense for a final volume of 4ul, followed by a brief centrifugation (1000 rpm, 1 min). Plates were incubated protected from the light for 20 min at room temperature. Microplates were then read on an EnVision multilabel plate reader using the 1,536 plate HTS AlphaScreen aperture (excitation time 80 ms, measurement time 240 ms).
% is set by controls: 0 for no effect and ±100 for the full control effect; potency is the fitted concentration of half-maximal effect.
Note: nearly all actives have a fitted effect of over 50% in size.

| SMILES | activity change, negative = inhibition | Potency |
| --- | --- | --- |
| Cc1ccc(NC(=S)N(CCCN2CCCC2)Cc2cccn2Cc2ccc(Cl)cc2)cc1 | – | 50.1 µM (active) |
| CCOc1ccccc1NC(=O)CN1CCN(S(=O)(=O)c2ccc(Br)cc2)CC1 | -5.5% | – |
| COC(=O)c1ccccc1NS(=O)(=O)c1ccc2[nH]c(=O)[nH]c2c1 | -11.8% | – |
| Cc1ccccc1NC(=O)c1cc(S(=O)(=O)Nc2cccc(C(=O)O)c2)ccc1Cl | -5.69% | – |
| CN(C)CCOC1c2ccccc2-c2ccccc21 | – | 1.41 µM (active) |
| Cc1c(C)n2c(SCC(=O)N3CCCC3)nnc2[nH]c1=O | 1.7% | – |
| Cn1nnnc1Sc1ncnc2scc(-c3ccccc3[N+](=O)[O-])c12 | -17.8% | – |
| CCC(=O)N1CCc2cc(S(=O)(=O)NC(CC(C)C)C(=O)NCCc3cccc(C)c3)ccc21 (centres undefined) | -1.67% | – |
| O=C(O)c1cccnc1Sc1ncnc2sc3c(c12)CCC3 | – | 31.6 µM (active) |
| CCc1ccc(NC2Nc3cc(C)nn3S2)cc1 (centres undefined) | – | 22.4 µM (active) |
| Cc1ccc2oc(C(=O)Nc3ccc(S(=O)(=O)N4CCCCCC4)cc3)cc(=O)c2c1 | -14.2% | – |
| CC(OC(=O)c1ccc2ccccc2n1)C(=O)c1ccccc1 (centres undefined) | -2.94% [at 11.4 µM] | – |
| Cc1cccc(N2CCN(C(=O)c3ccccc3NC(=O)C3CCCCC3C(=O)O)CC2)c1 (centres undefined) | -8.22% | – |
| CCOC(=O)N1CCN(C(c2cccnc2)c2ccc3cccnc3c2O)CC1 (centres undefined) | – | 17.8 µM (active) |
| COc1ccccc1CNC(=O)C(=O)NCC(c1cccs1)S(=O)(=O)c1cccs1 (centres undefined) | -17.5% | – |
| COc1ccc(-c2nn(CC(=O)Nc3ccccc3F)c3c2cnc2ccc(F)cc23)cc1 | -7.67% | – |
| Cc1oc(-c2cccc(Cl)c2)[n+]([O-])c1C | – | 79.4 µM (active) |
| CC(=O)Nc1cc(C(=O)NCc2ccc(F)cc2)ccc1Sc1ccc(F)cc1 | -11.9% | – |
| COc1cccc(CNCCSc2nnnn2C)c1OCc1ccccc1Cl | -2.24% | – |
| COc1cc(C2C(C(=O)c3ccc(C)o3)=C(O)C(=O)N2CCc2ccccc2)ccc1O (centres undefined) | – | 17.8 µM (active) |
| COCCCNCC(=O)Nc1sc(C)c(C)c1C(=O)OC | – | 28.2 µM (active) |
| CC(=O)c1c(C)[nH]c(=S)c(C#N)c1-c1ccc(F)cc1 | – | 5.62 µM (active) |
| O=C(CSc1ncc(S(=O)(=O)c2ccc(Br)cc2)c(=O)[nH]1)Nc1ccc2c(c1)OCCO2 | -23.6% | – |
| Cc1cc(OCC(=O)Nc2ncn[nH]2)c(C)c(C)c1Br | -7.56% | – |
| CC(C)S(=O)(=O)c1oc(-c2ccc(F)cc2)nc1S(=O)(=O)c1ccc(F)cc1 | -11.1% | – |

| SMILES | activity change, negative = inhibition | Potency |
| --- | --- | --- |
| COc1ccccc1C(=O)Nc1c(C(=O)N(C)Cc2ccccc2)sc2nc(C)c(Cl)c(C)c12 | -16.8% | – |
| CCOc1ccc(C(=O)N2CCN(CCc3ccccn3)CC2)cc1 | -17.5% | – |
| Cc1ccc(NC(=O)C2CCCN2C(=O)OCc2ccccc2)cc1C (centres undefined) | -3.78% | – |
| COc1ccc(C2Nc3ccccc3C(=O)N2Cc2ccc(CNC(=O)CO)cc2)cc1COc1ccc(NC(C)=O)cc1 (centres undefined) | – | 79.4 µM (active) |
| CCCCc1nn2c(=O)cc(COC(=O)c3cccc(NC(=O)COc4ccccc4)c3)nc2s1 | -5.96% | – |
| Cc1ccc2c(Cl)c(C(=O)NCCCn3ccnc3)sc2c1 | -35.4% | – |
| COc1cc(OC)cc(C(=O)Nc2cc3nn(-c4ccccc4)nc3cc2Cl)c1 | -5.6% | – |
| CCOc1ccc(C(=O)CCN2CCOCC2)cc1 | -11.5% | – |
| CCc1ccc(-n2nnc(-c3nc(-c4ccccc4)no3)c2C)cc1 | -5.52% | – |
| C#CCOCCOCCOCCNc1nc(N2CCN(C(=O)CCCCCCCCCCNC(=O)Cn3cc(CCCCCN)nn3)CC2)nc(N2CCN(C(=O)CCCCCCCCCCNC(=O)[C@H](CO)n3cc(CCCSC)nn3)CC2)n1 | – | 79.4 µM (active) |
| CCC(=O)N1CCc2cc(CNS(=O)(=O)c3ccc(Br)s3)ccc21 | – | inactive |
| CC1CCN(CCC(=O)Nc2ccccc2)CC1 | -6.38% | – |
| CCOc1ccc(CNC(=O)CCc2c(C)nn(-c3ccc(N4CCCCC4)nn3)c2C)cc1 | -24% | – |
| COc1ccc(S(=O)(=O)N2CCCC(C(=O)N3CCN(C)CC3)C2)cc1C (centres undefined) | -6.21% | – |
| O=C(NCc1ccc2c(c1)CCN2C(=O)c1ccccc1)c1ccccc1 | -5% | – |
| CCOC(=O)c1cccc(NC(=O)Cn2cnc3nc4c(cc3c2=O)CCCC4)c1 | -1.92% | – |
| O=C(CCC1N=C2c3ccccc3N=C(SCc3ccccc3F)N2C1=O)NCCc1ccccc1 (centres undefined) | -18% | – |
| Cc1ccc(NC(=O)CN2C(=O)CC(C)Sc3ccccc32)c(C)c1 (centres undefined) | -13.1% | – |
| COc1cc(OC)c(C(=O)Nc2ccccc2-c2ccccc2)cc1OC | -24% | – |
| Cc1cc2nc(C)n(CCCNC(=O)Nc3ccccc3)c2cc1C | -19.1% | – |
| Cc1cccc(NC(=O)CSc2ncc(-c3ccccc3)[nH]2)c1C | -23.9% | – |
| COc1ccc(NC(=O)N2CCC(Cc3ccccc3)CC2)cc1 | -2.41% | – |
| O=C1CC(c2nnc(Cc3ccc(Cl)cc3)o2)CN1c1ccccc1 (centres undefined) | -16.1% | – |
| CC(=O)Oc1ccc(C(C)=O)c2c1OCCO2 | -12.2% | – |
